Consider 20 compounds from PubChem BioAssay (NCI).

Structures are written as SMILES. This is part of a sample that, as a whole, favours compounds with a hit. Of some 83,000 tested, about 20% had one in any assay.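 The endpoint reported here, percent growth, reads 100 for growth as untreated, 0 for no net growth and -100 for all cells dead.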 A number with no mark means an inactive call. Activity calls are given as the source filed them. How the source made its calls: active means growth percent below 10; inactive means the rest.

Common to all, as to experiment: NCI-60 one-dose screen, 48 h (100 = growth as untreated, 0 = no growth, -100 = all killed)
What all share (details): 10 µM

Assay [1] deals with BT-549 breast.
The subject of assay [2] is MDA-MB-435 melanoma.
Assay [3] relates to SW-620 colon.
The subject of assay [4] is MCF7 breast.
Assay [5] concerns HCT-116 colon.
In assay [6] the test system is KM12 colon.

For the compound `c1ccc(CP(Cc2ccccc2)c2ccccc2)cc1`, the growth was 96.2% in assay [1]; 75.5% in assay [2]; 105% in assay [3]; 96.7% in assay [4]; 100% in assay [5]; 103% in assay [6].

For the compound `CN(C)CCOc1nc2ccccc2c2c1-c1ccc(Cl)cc1C2=O`, the growth was 52.1% in assay [1]; -41.6% (active) in assay [2]; -60.8% (active) in assay [3]; -38.7% (active) in assay [4]; 1.69% (active) in assay [5]; -45.2% (active) in assay [6].

As for `COc1ccc(-c2cc(/C=C/C(=O)c3cc(OC)c(OC)c(OC)c3)[nH]n2)cc1OC`, the growth in assay [1] was 24%; in assay [2], 4.69% (active); in assay [3], -65.6% (active); in assay [4], -9.93% (active); in assay [5], -46.5% (active); in assay [6], -61.6% (active).

For the compound `CC12O[C@H](C[C@@H](OC(=O)c3ccccc3)[C@H]1O)n1c3ccccc3c3c4c(c5c6ccccc6n2c5c31)C(=O)NC4=O`, the growth is 84.8% in assay [1]; 60.2% in assay [2]; 60.2% in assay [3]; 69.3% in assay [4]; 70.1% in assay [5]; 19.3% in assay [6].

With `C(CCCC1=NCCO1)CCCC1=NCCO1`, the growth in assay [1] is 103%; in assay [2], 109%; in assay [3], 99.4%; in assay [4], 102%; in assay [5], 112%; in assay [6], 103%.

Turning to `COc1cc(/C=C2\Oc3cc(OCC(=O)c4ccccc4)ccc3C2=O)cc(OC)c1OC`, the growth is 128% in assay [1]; 103% in assay [2]; 114% in assay [3]; 99.1% in assay [4]; 106% in assay [5]; 98.9% in assay [6].

Consider `CCCCCCN1CCN(Cc2ccc(N(CC)CC)cc2)C(=O)C1=O`, for which the growth was 68.1% in assay [1]; -79.5% (active) in assay [2]; 24% in assay [3]; 17.2% in assay [4]; 34.2% in assay [5]; 28.5% in assay [6].

For the compound `O=C(CC(NC(=O)OCc1ccccc1)C(=O)OCc1ccccc1)OCc1ccccc1` (stereo not given), the growth in assay [1] is 112%; in assay [2], 102%; in assay [3] it was 91.6%; in assay [4], 102%; in assay [5], 97.4%; in assay [6], 108%.

As for `CCc1ccc2c(c1)N(CCO)C1=C(C(=O)OC1)C2c1cc(OC)c(OC)c(OC)c1` (stereo not given), the growth was 19.8% in assay [1]; -69.9% (active) in assay [2]; 23% in assay [3]; 19.4% in assay [4]; 7.59% (active) in assay [5]; -29.6% (active) in assay [6].

Turning to `O=C1OCC2=C1C(c1cccc(Cl)c1)c1cc3c(cc1N2CCO)OCCO3` (stereo not given), the growth in assay [1] was 32.4%; in assay [2] it was -42.1% (active); in assay [3], 18.7%; in assay [4] it was 18%; in assay [5], 6.21% (active); in assay [6] it was -32.8% (active).

Take `O=C(Nc1cccc(-n2cc(-c3ccncc3)c(-c3cc(O)cc(Cl)c3)n2)c1)c1ccc(N2CCOCC2)c(C(F)(F)F)c1`: the growth in assay [1] was 52.2%; in assay [2], 23%; in assay [3], -26.2% (active); in assay [4], 29.7%; in assay [5], 12.7%; in assay [6], 9.89% (active).

In the case of `COc1cccc(-c2cc(-c3cccc(NS(C)(=O)=O)c3)nc(N)c2C#N)c1O`, the growth in assay [1] is 58.1%; in assay [2], -20.8% (active); in assay [3] it was 37.4%; in assay [4], 19.1%; in assay [5] it was 24.7%; in assay [6], 23.1%.

Consider `O=C1/C(=C/c2ccc([N+](=O)[O-])s2)Oc2ccccc21`, for which the growth was -83.2% (active) in assay [1]; -58.1% (active) in assay [2]; -61.3% (active) in assay [3]; 1.53% (active) in assay [4]; -45.4% (active) in assay [5]; -58.9% (active) in assay [6].

As for `O=C1/C(=C/c2ccc(Cl)cc2)SC(=Nc2ccc(Cl)cc2)N1Cc1nc2ccccc2[nH]1`, the growth is 104% in assay [1]; 76.3% in assay [2]; 74.9% in assay [3]; 59% in assay [4]; 53.8% in assay [5]; 76.7% in assay [6].

`CC(=O)CSC(C)=O`: the growth in assay [1] is 105%; in assay [2], 96.5%; in assay [3], 101%; in assay [4] it was 93%; in assay [5], 98%; in assay [6] it was 107%.

With `Clc1ccccc1N=Cc1ccc2c(c1)OCO2`, the growth in assay [1] was 78.2%; in assay [2], 99.8%; in assay [3], 114%; in assay [4] it was 90.5%; in assay [5], 103%; in assay [6], 98.8%.

In the case of `N#CC1=C(Nc2ccccc2Cl)SC(c2ccccc2O)NC1=O` (stereo not given), the growth in assay [1] was 111%; in assay [2], 120%; in assay [3], 105%; in assay [4], 105%; in assay [5], 109%; in assay [6] it was 116%.

In the case of `Cn1c(C(N)=O)cc2c1-c1nc(Nc3ccccc3)ncc1CCC2`, the growth in assay [1] is 33.7%; in assay [2], 45%; in assay [3] it was 57.2%; in assay [4] it was 38.7%; in assay [5], 25.8%; in assay [6] it was 7.9% (active).

Consider `CSc1nc(=O)n(Cc2ccc(F)cc2)c(=O)n1Cc1ccc(C)cc1`, for which the growth was 103% in assay [1]; 117% in assay [2]; 115% in assay [3]; 91.1% in assay [4]; 97.5% in assay [5]; 96.4% in assay [6].

On to `COc1ccc(-c2csc(NC(=O)CSc3nc(C)c(-c4ccccc4)n3Nc3ccccc3)n2)cc1`, for which the growth is 63.5% in assay [1]; 56.1% in assay [2]; 70.2% in assay [3]; 41.7% in assay [4]; 36.4% in assay [5]; 41.5% in assay [6].
